# Measurements: PubChem BioAssay (Tox21)
# Where “and” joins values, the source holds several entries; their conditions need not be identical. Equal entries are not always repeated. Results filed as inconclusive are left out. Unmarked numbers belong to inactive results. Calls of active or inactive are those of the source. The call rests on the fitted dose curve; in most records, active means well fitted inhibition curve with a large enough effect in the repeat runs; inconclusive means weak or mixed curves; inactive means no such curve, though single readings can be large or run the other way.
# Molecular target: Cytochrome P450 2C19 (Homo sapiens) (UniProt P33261)
# Sequence (P33261 whole entry, looked up): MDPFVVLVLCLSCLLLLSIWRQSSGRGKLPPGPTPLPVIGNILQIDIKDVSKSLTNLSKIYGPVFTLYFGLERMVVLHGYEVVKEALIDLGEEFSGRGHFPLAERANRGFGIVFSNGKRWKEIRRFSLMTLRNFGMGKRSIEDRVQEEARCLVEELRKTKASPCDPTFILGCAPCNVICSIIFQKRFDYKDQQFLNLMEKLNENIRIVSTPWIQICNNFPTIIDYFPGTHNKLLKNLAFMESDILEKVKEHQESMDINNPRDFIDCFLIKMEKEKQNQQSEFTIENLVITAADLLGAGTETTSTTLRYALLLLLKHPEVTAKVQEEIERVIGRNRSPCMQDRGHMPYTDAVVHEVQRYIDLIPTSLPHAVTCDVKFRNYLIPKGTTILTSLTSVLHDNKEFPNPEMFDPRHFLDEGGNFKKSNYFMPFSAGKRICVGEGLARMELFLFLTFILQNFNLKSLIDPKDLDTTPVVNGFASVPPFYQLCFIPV
# Test: Cytochrome P450 Family 2 Subfamily C Member 19 (CYP2C19) small molecule antagonists: luciferase reporter qHTS assay (AID 1671197); further: nearly all actives have a fitted effect of over 65% in size
# Conditions: P450-Glo CYP2C19 enzyme, luciferin luminescence, 1 h; series mostly up to 115 µM; activity change, negative = inhibition: at the top concentration
# Description: National Center for Advancing Translational Sciences [NCATS]
# U.S. Environmental Protection Agency [EPA]
# National Institutes of Environmental Health Sciences [NIEHS]
# National Toxicology Program [NTP]
# U.S. Food and Drug Administration [FDA]
# Cytochrome P450 (CYP) enzymes are membrane-bound hemeproteins that play a key role in metabolism of drugs and xenobiotics. Evaluation of the effect of chemicals on CYP isozymes is useful to minimize the adverse drug reactions and toxicities in drug development process. Tox21 chemicals were tested for their effect on CYP enzyme activities by using P450-Glo (TM) screening systems (Promega Corporation, Madison, WI). These systems provide a luminescent method containing proluciferin substrates and are converted to luciferin products by CYP isozymes. The luciferin products formed are detected with a luciferin detection reagent, and the amount of light produced is proportional to CYP activity. P450-Glo (TM) CYP2C19 screening system (Catalog. No. V9880) was used to detect the compounds that interfere in CYP2C19 activity. The positive control compound used for CYP2C19 assay is ketoconazole (Sigma-Aldrich, St. Louis, MO).
# Tox21 Assay Protocol Summary:
# Two ul of enzyme-substrate mix was dispensed into medium binding white/solid 1536-well plates (Greiner Bio-One North America Inc., Monroe, NC) using a BioRaptr Flying Reagent Dispenser (FRD, Beckman Coulter, Brea, CA). Compounds dissolved in DMSO and positive control (ketoconazole) were transferred to the assay plates at 23 nl using a Pintool station (Wako, San Diego, CA). The assay plates were incubated at room temperature for 10 min. Then 2 ul of NADPH regeneration solution was added to each well of the assay plates using an FRD and incubated at 37C for 1 h. The reaction was stopped by adding 4 ul of detection reagent using an FRD and after 20 min incubation at room temperature the luminescence signal was measured using a ViewLux plate reader (Perkin Elmer, Shelton, CT). Data were expressed as relative luminescence units.
# On the % scale 0 is the no-effect control and ±100 the full control effect; potency means the concentration at half of the fitted maximal effect.
Compound,Potency,"activity change, negative = inhibition"
CC1(C)[C@H](C(=O)O[C@H](C#N)c2cccc(Oc3ccccc3)c2)[C@@H]1C=C(Br)Br,5.87 µM (active) and 7.1 µM (active),
O=C=NC1CCCCC1,,-7.68%
CC(C)(c1ccccc1)c1cc(-n2nc3ccccc3n2)c(O)c(C(C)(C)c2ccccc2)c1,,-6% [at 52.9 µM]
Nc1cc(Cl)cc(C(=O)O)c1Cl,,-2.98%
CN[C@@H](C)[C@H](O)c1ccccc1,,34.3% [at 52.9 µM]
C[N+](C)(C)CCOC(=O)C(O)(c1ccccc1)c1ccccc1,,0.171% [at 52.9 µM]
COc1cc(CC#N)cc(OC)c1OC,,14.6% [at 52.9 µM]
CCCCNC(=O)OCC#CI,2.81 µM (active) and 2.52 µM (active),
Nc1ccc2c(c1)Cc1ccccc1-2,8.88 µM (active),
CCCCC(CC)COC(=O)c1c(Br)c(Br)c(Br)c(Br)c1C(=O)OCC(CC)CCCC (stereo not given),,-14.9% [at 52.9 µM]
CCCC[N+]1(C)[C@@H]2CC(OC(=O)[C@H](CO)c3ccccc3)C[C@H]1[C@@H]1O[C@@H]12 (stereo not given in full),,-15.7% [at 52.9 µM]
COc1ccc(C(=O)c2c(C)n(CCN3CCOCC3)c3ccccc23)cc1,34.7 µM (active),
CC(C)CCCCCCCOC(=O)c1ccccc1C(=O)OCCCCCCCC(C)C,,13.3%
CCCC(C)(COC(N)=O)COC(=O)NC(C)C (stereo not given),20 µM (active) and 8.71 µM (active),
COC(=O)C1(O)c2ccccc2-c2ccccc21,79.6 µM (active),
CC(C)(C#N)C(C)(C)C#N,,-28.2%
CCOP(=O)(SC(C)CC)N1CCSC1=O (stereo not given),79.6 µM (active),
O=C(N[C@H]1CN2CCC1CC2)c1ccc2c(c1)OCCO2,,9.83%
CC(C)[C@@H](C(=O)O[C@@H](C#N)c1cccc(Oc2ccccc2)c1)c1ccc(Cl)cc1,9.07 µM (active) and 31.7 µM (active),
CCCN(CCOc1c(Cl)cc(Cl)cc1Cl)C(=O)n1ccnc1,22.9 nM (active) and 50.2 nM (active),

Compound,Potency,"activity change, negative = inhibition"
O=C1CC[C@@]2(O)[C@H]3Cc4ccc(O)c5c4[C@@]2(CCN3CC2CC2)[C@H]1O5,,-24.1% [at 52.9 µM]
Nc1cccc2ccccc12,16 µM (active) and 20 µM (active),
CC(C)c1ccc(OP(=O)(Oc2ccc(C(C)C)cc2)Oc2ccc(C(C)C)cc2)cc1,3.58 µM (active) and 3.56 µM (active) and 2.83 µM (active),
CCCCCl,41 µM (active),
COC(=O)Cc1ccccc1,,21.5%
O=C(O)c1cc(Cl)ccc1Cl,79.3 µM (active),
NC(=O)CF,,-19.1%
CC[N+]1(CCOC(=O)C(O)(c2ccccc2)c2ccccc2)CCCCC1,,0.786% [at 52.9 µM]
O=C1c2ccccc2C(=O)N1SC(Cl)(Cl)Cl,78.5 µM (active) and 20 µM (active),
C#CC(O)(C=CCl)CC (stereo not given),,1.97% [at 52.9 µM]
SCc1ccccc1,7.31 µM (active),
Cc1cccc(C)c1NC1=NCCCS1,,23.1% [at 52.9 µM]
CN1C[C@H](C(=O)N[C@]2(C)O[C@@]3(O)[C@@H]4CCCN4C(=O)[C@H](Cc4ccccc4)N3C2=O)C=C2c3cccc4[nH]cc(c34)C[C@H]21,28.4 µM (active) and 18.6 µM (active),
O=C(O)C(F)(F)C(F)(F)C(F)(F)C(F)(F)C(F)(F)C(F)(F)C(F)(F)C(F)(F)F,71 µM (active),
C=CCSSCC=C,7.96 µM (active),
CCOC(C(=O)OCCN(C)C)(c1ccccc1)c1ccccc1,8.71 µM (active),
O=C1NC(=O)C(=O)C(=O)N1,,11%
O=C(O)c1ccc(=O)[nH]c1,,11.7% [at 52.9 µM]
CCOc1cccc(C2(N3CCN(c4ccccc4)CC3)CCC(C)CC2)c1 (stereo not given),,-19.1%
CC(CC(C(N)=O)(c1ccccc1)c1ccccc1)N(C)C (stereo not given),,-1.72% [at 52.9 µM]
